Screening results deposited in PubChem BioAssay by National Center for Advancing Translational Sciences (NCATS).
Luciferase inh: Photinus pyralis luciferase inhibition | Potency, µM (top dose mostly 115 µM), usual class: inhibitors | AID 1347043 | actives 2.5% (n = 76,000) | P08659 | purified P. pyralis luciferase, luminescence, biochemical; note: nearly all actives have a fitted effect of over 65% in size
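FLuc 10nM, D-luciferin 10uM, ATP 10uM, Mg acetate 10mM, Tris acetate pH 7.5, Tween/BSA; cpd qHTS; enzyme added last; CCD luminescence.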
NIH3T3 tox: cytotoxic compounds in NIH 3T3 cells; NIH 3T3 viability, CellTiter-Glo ATP luminescence, 48-72 h; Potency, µM (doses to about 96.7 µM), for inactives: at the highest dose activity change, negative = cytotoxicity, hits mostly inhibitors; actives 4.3% (n = 94,000); AID 1345082; note: nearly all actives have a fitted effect of over 55% in size
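Luminescent ATP readout (CellTiter-Glo, 10 min RT) after 48 or 72 hr compound exposure of NIH 3T3 cells seeded at 400 cells/well in 1536-well format; quantitative HTS.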
NPR1 antag: human Npr1 receptor antagonism. HEK293 hNpr1 GloSensor cGMP, ANP-stimulated luminescence. Potency, µM (titrated, usually from 46.3 µM), for the others: top-dose activity change, negative = inhibition, most hits filed as inhibitors. actives 1.6% (n = 76,000); calls by dose curve; note: nearly all actives have a fitted effect of over 60% in size
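Compound pre-incubated 30 min at room temperature on GloSensor-loaded HEK293 cells stably carrying hNpr1 and the pGS-40F cGMP biosensor. Stimulation uses hNppA at 0.1 nM final; luminescence is taken at baseline and 20 min post-agonist.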
GPT2 inh: inhibitors of human GPT2 alanine aminotransferase; Q8TD30; Recombinant GPT2, coupled pyruvate oxidase/HRP Amplex Red fluorescence; Potency, µM (series often up to 57.7 µM), for the others: top-dose activity change, negative = inhibition, most hits filed as inhibitors; actives 0.25% (n = 100,000); AID 1671188; note: nearly all actives have a fitted effect of over 60% in size
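Recombinant GPT2 (10ng/uL) with 250uM a-KG and 2mM L-alanine, 30 min at room temperature, in HEPES pH 7.5 buffer. Pyruvate detected by pyruvate oxidase/HRP/Amplex Red fluorescence after 30 min in the dark; AOA (50uM) as positive control.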
HEK293 tox: cytotoxic compounds in HEK 293 cells; actives 6.6% (n = 94,000); HEK 293 viability, ATP luminescence (CellTiter-Glo), 48-72 h; Potency, µM (doses to about 115 µM), for inactives: at the top dose activity change, negative = cytotoxicity, usual class: inhibitors; AID 1345083; note: nearly all actives have a fitted effect of over 60% in size
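HEK 293 seeded at 250 cells/well receive compound via pintool. After 48 or 72 hr at 37 degree Celsius, 5% CO2 and 95% humidity, CellTiter-Glo is dispensed and luminescence read following 10 min at room temperature.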
Numbers without * were called inactive; [ ] = another dose, or the depositor's remark. Sampled rows, rich in hits. Any-hit rate of the full collection: about 10%. Unless noted, calls come from the whole dose curve; as a rule, active = well fitted curve in the direction sought with a large enough effect; inconclusive = small, poorly fitted or top-dose-only effect, or another doubt; inactive = no such curve, though single readings can be large; an effect the other way counts as inactive or inconclusive. % is set by controls: 0 for no effect and ±100 for the full control effect; potency is the fitted concentration of half-maximal effect.

`CNC(=O)CCn1ncc2cc(OC3CCc4cccc(-c5cnn(C)c5)c43)ccc21` (centres undefined) gave Luciferase inh inactive, NIH3T3 tox inconclusive, NPR1 antag 1%[70.6 µM], GPT2 inh -26%[88.5 µM] and HEK293 tox 50µM*.
Screening CCNC(=O)NCCc1noc(-c2cccnc2)n1 returned Luciferase inh inactive, NIH3T3 tox -9%, NPR1 antag 0%, GPT2 inh inactive and HEK293 tox -3%.
`O=C1c2c(nc(COc3cc(F)cc(F)c3)n2Cc2ccccc2)NCCN1Cc1ccccc1F` gave Luciferase inh inactive, NIH3T3 tox 25µM*, NPR1 antag -19%, GPT2 inh -5% and HEK293 tox inconclusive.
CC(C)CC(=O)N[C@H](C)c1c(-c2ccc(Cl)cc2)noc1C(=O)O was read as Luciferase inh inactive, NIH3T3 tox inconclusive, NPR1 antag 6%[70.6 µM], GPT2 inh -6%[88.5 µM] and HEK293 tox inactive.
`Cn1cc(-c2cccc(CO)c2)c2nc(COc3ccc(Cl)cc3)cn2c1=O` gave Luciferase inh inconclusive, NIH3T3 tox inconclusive, NPR1 antag -22%[70.6 µM], GPT2 inh 1%[88.5 µM] and HEK293 tox 63µM*.
Screening COc1ccc(CN2CCCc3nc(C)nc(-c4ccc(O)cc4)c3C2)cc1 returned Luciferase inh inactive, NIH3T3 tox inconclusive, NPR1 antag -10%, GPT2 inh 5% and HEK293 tox inconclusive.
`COc1ccccc1CC(=O)Nc1cnc(-c2cccc(Cl)c2)nc1` gave Luciferase inh 13µM*, NIH3T3 tox inconclusive, NPR1 antag -19%, GPT2 inh -1% and HEK293 tox inconclusive.
For Cc1noc2c(NC3CCN(C)CC3)cc(-c3cccc(C(F)(F)F)c3)nc12 the results were Luciferase inh inactive, NIH3T3 tox inconclusive, NPR1 antag 5%[70.6 µM], GPT2 inh -18%[88.5 µM] and HEK293 tox 40µM*.
For Cn1ncc2c(C(=O)NCc3cccs3)cc(-c3ccc(C(F)(F)F)cc3)nc21 the results were NIH3T3 tox inconclusive and HEK293 tox 35µM*.
For COc1ccc(NC(=O)N2CC3CN(C)CC(C2)O3)cc1 the results were Luciferase inh inactive, NIH3T3 tox -9%, NPR1 antag -2%, GPT2 inh inactive and HEK293 tox 3%.
Screening O=C(c1ccc(Cn2cccn2)o1)N1CCOCC(O)(CN2CCCC2)C1 (centres undefined) returned Luciferase inh inactive, NIH3T3 tox -13%, NPR1 antag 6%, GPT2 inh 1% and HEK293 tox -8%.
Screening O=C(c1ccccc1)N1CC[C@H](c2nc3ccc(F)cc3[nH]2)C1 returned Luciferase inh inactive, NIH3T3 tox -26%[138 µM], NPR1 antag 2%[70.6 µM], GPT2 inh -16%[88.5 µM] and HEK293 tox inconclusive.
For Cn1cc(-c2ccc3c(n2)CN(Cc2ccc(C(F)(F)F)cc2)C(=O)CO3)cn1 the results were Luciferase inh inactive, NIH3T3 tox 32µM*, NPR1 antag -16%[70.6 µM], GPT2 inh -27%[88.5 µM] and HEK293 tox inconclusive.
Screening CCC(C)(C)C(=O)N[C@@H]1CN(c2ccncn2)C[C@H]1CO returned Luciferase inh inactive, NIH3T3 tox -12%, NPR1 antag 1%, GPT2 inh 4% and HEK293 tox -1%.
OC(c1ccc2c(c1)CCO2)c1nc(Nc2cccc(C(F)(F)F)c2)n[nH]1 (centres undefined) was read as Luciferase inh inactive, NIH3T3 tox inconclusive, NPR1 antag -8%[70.6 µM], GPT2 inh inconclusive and HEK293 tox 71µM*.
Screening CCCN1CCC2(Cc3ccccc3CN(C(=O)CCNC(C)=O)C2)C1 (centres undefined) returned NIH3T3 tox inactive, GPT2 inh inactive and HEK293 tox inactive.
